KLF5 inhibitor – inhibitors of KLF5 expression; 290,000 compounds, 0.23% hits; DLD-1 KLF5 promoter-luciferase reporter, luminescence; inhibition, % at 5 µM; AID 1700;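 active = inhibition above a per-plate limit of that plate's mean compound inhibition plus 3 SD, cut at about 60% in these data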;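 also: higher means less KLF5 promoter-driven luciferase light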
aSyn 5UTR inh – 5' untranslated region of α-synuclein, MLPCN primary screen; alpha-synuclein 5'UTR reporter, inhibitor activity; inhibition, % (tested at 7.5 µM); 300,000 compounds, 0.82% hits; AID 1813; in the data active = inhibition above about 60%;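 also: H4 neuroglioblastoma cells stably carrying SNCA 5'UTR luciferase fusion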
Jurkat NFkB inh – lowers PMA/ionomycin-induced NF-kB signal in Jurkat cells. PMA/ionomycin-induced NF-kB luciferase reporter, luminescence. inhibition, % at 4 µM. 330,000 compounds, 0.53% hits; in the data active = inhibition above about 50%
697 NFkB inh – lowers PMA/ionomycin-induced NF-kB signal in 697 B cells; 697 B-cell NF-kB luciferase reporter, 16 h; inhibition, % at 4 µM; 330,000 compounds, 0.33% hits; AID 435022; in the data active = inhibition above about 35%
Gli-Sufu block – blocks Gli-Sufu signaling in a luciferase reporter; Sufu-KO-LIGHT fibroblasts, Gli luciferase reporter luminescence; inhibition, % at 5 µM; 340,000 compounds, 0.74% hits; AID 588413;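 active = inhibition above about 55%, limit read from the data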
Mdm2-MdmX inh – human Mdm2/MdmX binding inhibition. inhibition, % at 8 µM. SaOS-2 split-luciferase Mdm2/MdmX complementation, luminescence. AID 485346. 330,000 compounds, 3% hits. O15151+Q00987;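 active = inhibition of at least 50% at 8 µM in the primary screen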
Target sequence (O15151 whole entry, looked up): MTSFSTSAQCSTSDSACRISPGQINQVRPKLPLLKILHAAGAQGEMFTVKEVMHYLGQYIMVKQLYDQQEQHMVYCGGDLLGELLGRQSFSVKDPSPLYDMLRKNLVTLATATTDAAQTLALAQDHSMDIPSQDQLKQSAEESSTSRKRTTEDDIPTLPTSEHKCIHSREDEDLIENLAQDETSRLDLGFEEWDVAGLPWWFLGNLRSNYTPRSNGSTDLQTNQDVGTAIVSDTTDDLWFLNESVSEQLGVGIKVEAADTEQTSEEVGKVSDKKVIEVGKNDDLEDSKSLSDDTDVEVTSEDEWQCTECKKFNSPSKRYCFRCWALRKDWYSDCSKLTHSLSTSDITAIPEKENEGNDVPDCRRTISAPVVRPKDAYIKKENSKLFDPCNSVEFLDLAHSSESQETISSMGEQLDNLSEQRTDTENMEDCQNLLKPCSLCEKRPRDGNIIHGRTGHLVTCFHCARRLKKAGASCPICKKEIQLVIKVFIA
Target sequence (Q00987 whole entry, looked up): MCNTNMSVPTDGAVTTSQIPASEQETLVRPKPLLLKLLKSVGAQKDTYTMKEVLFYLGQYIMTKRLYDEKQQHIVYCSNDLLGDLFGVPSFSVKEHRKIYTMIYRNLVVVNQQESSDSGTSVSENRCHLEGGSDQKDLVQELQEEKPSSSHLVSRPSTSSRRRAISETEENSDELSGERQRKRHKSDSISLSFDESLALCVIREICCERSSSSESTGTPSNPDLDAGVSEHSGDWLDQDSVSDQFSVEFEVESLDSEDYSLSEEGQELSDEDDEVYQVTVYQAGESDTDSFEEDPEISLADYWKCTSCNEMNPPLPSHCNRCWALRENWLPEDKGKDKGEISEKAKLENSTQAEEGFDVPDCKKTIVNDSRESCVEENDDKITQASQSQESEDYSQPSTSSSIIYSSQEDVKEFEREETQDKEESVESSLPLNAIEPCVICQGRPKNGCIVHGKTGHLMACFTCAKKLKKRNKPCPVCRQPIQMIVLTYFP
Gli-Sufu confirm – Gli-SUFU antagonism confirmation, single concentration; shares compounds with Gli-Sufu block; Sufu-KO-LIGHT cells, Gli luciferase reporter, luminescence; inhibition, % at 5 µM; 2,500 compounds, 40% hits; AID 602428;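 active = mean inhibition at 5 µM reaching about 45%, limit read from the data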
SufuKO cytotox – cytotoxicity counter-screen for Gli-SUFU antagonists. shares compounds with Gli-Sufu block. Sufu-KO-LIGHT cells cytotoxicity, ATP luminescence. cytotoxicity, % at 5 µM. 2,500 compounds, 32% hits. AID 651994;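 active = mean cytotoxicity at 5 µM above about 25%, limit read from the data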;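 also: cells exposed to compound overnight for roughly 16 to 18 hours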
Wnt3a counter – counter-screen for Gli-SUFU antagonists: Wnt3a reporter inhibition; shares compounds with Gli-Sufu block; Wnt-LIGHT cells, Wnt3a-driven luciferase reporter, luminescence; inhibition, % at 6.25 µM; 2,500 compounds, 20% hits;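 active = mean inhibition above about 25%, limit read from the data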
Numbers stand for hits; i = inactive; nt = no result given. Only some compounds are listed: those with a hit (about 4.1% of all), similar ones and a draw of the others.

SMILES	KLF5 inhibitor	aSyn 5UTR inh	Jurkat NFkB inh	697 NFkB inh	Gli-Sufu block	Mdm2-MdmX inh	Gli-Sufu confirm	SufuKO cytotox	Wnt3a counter
CC(C)(C)OC(=O)N1CCC(c2cc(-c3cccs3)n[nH]2)CC1	i	i	i	i	57.1	i	i	i	i
COc1ccc(N/N=C(\C#N)C(=N)N2CCCCC2)cc1	i	i	i	i	i	i	nt	nt	nt
C(#Cc1ccccc1)C[N+]1(CC#Cc2cccc3ccccc23)CCCC1	i	i	i	i	81.5	i	82.7	i	i
CCOc1ccc(C2=Nn3cnnc3SC2)cc1	i	i	i	i	99.1	i	i	i	27.3
O=C(/C=C/c1ccccc1Cl)Nc1cccc(S(=O)(=O)NC2=NCCCCC2)c1	i	i	i	i	i	i	i	i	i
O=C(Nc1ccccc1)C1=C[C@@H](C2CCCCC2)C[C@@H](OCCCCO)O1	i	i	i	i	68	i	80	i	i
Cc1c(C(=O)O)sc2nc(C)n(C)c(=O)c12	i	i	i	i	96	i	i	i	i
Brc1ccc(C2=Nn3c(Cn4nnc5ccccc54)nnc3SC2)cc1	i	i	i	i	i	i	i	i	i
O=C(C1CC1)N1CCN(c2ccc([N+](=O)[O-])cc2)CC1	nt	i	i	i	i	i	i	i	i
CCc1ccc(OCCn2cccn2)cc1	i	i	i	i	i	i	nt	nt	nt
C/C(=N\NC(=O)Cc1ccccc1)c1ccc(Cl)s1	i	i	i	i	i	i	nt	nt	nt
C/C(=C/c1ccccc1)C(=O)N1CCN(c2ccc(F)cc2)CC1	i	i	i	i	i	i	nt	nt	nt
COc1ccc(N(CC(=O)NCc2ccc(F)cc2)C(=O)CCC(=O)Nc2ccccn2)cc1	i	i	i	i	68.9	i	i	i	i
Cc1ccsc1C1C(C#N)=C(N)Oc2n[nH]c(C)c21 (centres undefined)	i	i	i	i	64.9	i	i	i	i
O=C(O)c1cc2c(s1)-c1ccccc1CC2	i	i	i	i	i	i	nt	nt	nt
Cn1c(=O)c2c(nc(NCc3ccc4c(c3)OCO4)n2Cc2ccccc2)n(C)c1=O	i	i	i	i	64	i	62	32	i
Cc1ccc(C)c(OCCn2cc(C(=O)O)c3ccccc32)c1	i	i	i	i	i	i	nt	nt	nt
O=C(c1ccc(F)cc1)N1CCN(C2CCCCC2)CC1	i	i	i	i	57.7	i	i	i	i
O=C(NC(=S)Nc1ccccc1Cl)c1cnn2c(C(F)(F)F)cc(C(F)(F)F)nc12	i	i	i	i	55.6	i	i	i	i
Cc1occc1-c1nnc(SCC(=O)NC2CCC(C)CC2)o1 (centres undefined)	nt	nt	i	i	i	i	nt	nt	nt
CCOc1ncccc1C(=O)NCC(c1ccco1)N1CCCCC1 (centres undefined)	nt	nt	i	i	i	i	nt	nt	nt
Cc1ccccc1N(CC(=O)NCc1ccccc1)C(=O)CCC(=O)Nc1nccs1	i	i	i	i	i	i	nt	nt	nt
CC(=O)N1CCN(C(=O)c2ccc(NS(=O)(=O)c3ccc4[nH]c(=O)[nH]c4c3)cc2)CC1	nt	i	i	i	i	i	nt	nt	nt
CCc1ccc(CN(C)C(=O)c2cc(COc3cccc4cnccc34)on2)cc1	i	i	i	i	65	i	62	25	i
Cc1nc2cc(N3CCN(C)CC3)c(NC(=O)Cc3ccccc3)cc2c(=O)n1Cc1ccccc1	i	i	i	i	i	i	49.1	i	i
O=C(CC1Oc2ccccc2NC1=O)NCc1ccccc1 (centres undefined)	i	i	i	i	i	i	nt	nt	nt
COc1ccccc1N1CCN(c2ncc(C(=O)N3CCN(c4cccc(Cl)c4)CC3)c3ccccc23)CC1	i	i	i	i	61	i	67	i	i

Screens: PubChem, several laboratories
